# Values joined by “and” are separate entries in the source; they are usually repeats but may differ in a detail not shown here. Equal entries are not always repeated. Where two headings read alike, the source gives them in different places.
# How the values were obtained:
# LKB1 = tested on: T1, LKB1; settings: concentration: 1 μM, replicates: in singlicate, n = 1
# T1 construct: gene STK11
# LOK = tested on: T2, LOK; settings: concentration: 1 μM, replicates: in singlicate, n = 1
# T2 construct: gene STK10
# LRRK2 = settings: concentration: 1 μM, replicates: in singlicate; n = 1
# LTK = settings: concentration: 1 μM, replicates: in singlicate; n = 1
# LYN = settings: concentration: 1 μM, replicates: in singlicate, n = 1
# LZK = tested on: T3, LZK; settings: concentration: 1 μM, replicates: in singlicate, n = 1
# T3 construct: gene MAP3K13
# MAK = settings: concentration: 1 μM, replicates: in singlicate, n = 1
# MAP3K15 = settings: concentration: 1 μM, replicates: in singlicate, n = 1
# MAP3K1 = settings: concentration: 1 μM, replicates: in singlicate, n = 1
# MAP3K2 = settings: concentration: 1 μM, replicates: in singlicate, n = 1
# 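Also: KINOMEscan kinase panel screen.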
Structure (SMILES),%Inh (LKB1) [%],%Inh (LOK) [%],%Inh (LRRK2) [%],%Inh (LTK) [%],%Inh (LYN) [%],%Inh (LZK) [%],%Inh (MAK) [%],%Inh (MAP3K15) [%],%Inh (MAP3K1) [%],%Inh (MAP3K2) [%],%Inh (LKB1; 1 µM),%Inh (LOK; 1 µM),%Inh (LYN; 1 µM),%Inh (LZK; 1 µM),%Inh (MAK; 1 µM),%Inh (MAP3K15; 1 µM),%Inh (MAP3K1; 1 µM),%Inh (MAP3K2; 1 µM)
O=C(NCCCN1CCCC1=O)c1cnc(NCc2cc(Cl)ccc2Cl)nc1NC1CCNCC1,0,4,0,0,1,0,84,0,0,79,,,,,,,,
Clc1cc(Nc2ncnc3cc[nH]c23)ccc1OCc1ccccn1,10,30,0,14,15,0,42,46,7,2,,,,,,,,
CCc1nc(-c2cccc(C)c2)c(-c2ccnc(NC(=O)c3ccccc3)c2)s1,0,11,3,10,8,42,16,2,2,0,,,,,,,,
CC(C)N1CCC(n2cnc(-c3ccc(F)cc3)c2-c2ccnc(N)n2)CC1 [SB-223132],0,0,28,2,22,0,0,0,0,0,,,,,,,,
FC(F)(F)c1ccc(-c2nn3ncccc3c2-c2ccnc(Nc3cccc(C(F)(F)F)c3)n2)cc1 [GW828205],0,16,17,0,0,0,22,0,0,0,,,,,,,,
Fc1ccc(Nc2nccc(-c3c(-c4ccc(Cl)cc4)nn4ncccc34)n2)cc1F [GW829058],8,28,0,6,24,5,12,24,22,27,,,,,,,,
CNc1nccc(-c2c(-c3ccc(F)cc3)ncn2C2CCN(C)CC2)n1 [SB-222903],0,3,0,0,0,0,0,0,0,0,,,,,,,,
Cc1ccc(NC(=O)c2cccc(C#N)c2)cc1-c1ccc(C(=O)Nc2ccncc2)cc1 [GSK1398463],0,0,28,0,69,0,36,0,12,0,,,,,,,,
CCCc1ccc(S(=O)(=O)NC2CCN(c3ccnc(Nc4ccc(OC)cc4)n3)C2)cc1 (stereo not shown) [GSK1379737],6,0,0,100,0,25,16,0,1,1,,,,,,,,
Fc1cccc(COc2ccc(Nc3ncnc4nn5ccccc5c34)cc2Cl)c1 [GW689066],14,0,31,0,0,16,0,0,0,8,,,,,,,,
Nc1nccc2scc(-c3ccc4c(c3)CCN4C(=O)Cc3cc(F)ccc3F)c12 [GSK2587663],14,0,9,2,0,0,8,0,7,23,,,,,,,,
Nc1nc(-c2ccc3c(N)n[nH]c3c2)cc(N2CCC[C@@H](C(=O)Nc3ccccc3)C2)n1.O=C(O)C(F)(F)F.O=C(O)C(F)(F)F [GSK2288359],6,0,0,15,0,0,29,2,15,0,,,,,,,,
Fc1ccc(-c2ncn(CCCNCc3ccccc3)c2-c2ccncc2)cc1,27,19,0,0,22,12,5,10,15,0,,,,,,,,
Cl.O=S(=O)(c1cccc(F)c1)c1ccc(Nc2ncnc3cc(Br)sc23)cc1Cl [GSK306886],10,6,0,0,0,0,10,0,24,7,,,,,,,,
Cn1ccc2ncnc(Oc3ccc(NC(=O)Nc4cccnc4)c(Cl)c3)c21,11,35,0,6,5,0,0,0,0,0,,,,,,,,
CNc1nccc(-c2c(-c3ccc(F)cc3)ncn2CCCN2CCOCC2)n1 [SB-222516],0,0,0,0,0,0,0,0,21,5,,,,,,,,
COc1ccc(-c2oc3ncnc(N)c3c2-c2ccc(OC)cc2)cc1 [SB-589132],28,0,33,0,4,51,11,0,10,0,,,,,,,,

Structure (SMILES),%Inh (LKB1) [%],%Inh (LOK) [%],%Inh (LRRK2) [%],%Inh (LTK) [%],%Inh (LYN) [%],%Inh (LZK) [%],%Inh (MAK) [%],%Inh (MAP3K15) [%],%Inh (MAP3K1) [%],%Inh (MAP3K2) [%],%Inh (LKB1; 1 µM),%Inh (LOK; 1 µM),%Inh (LYN; 1 µM),%Inh (LZK; 1 µM),%Inh (MAK; 1 µM),%Inh (MAP3K15; 1 µM),%Inh (MAP3K1; 1 µM),%Inh (MAP3K2; 1 µM)
CN1CCC(n2cnc(-c3ccc(F)cc3)c2-c2ccnc(NC3CCNCC3)n2)CC1 [SB-229482],27,0,0,0,15,0,29,0,4,0,,,,,,,,
COc1ccc(-c2nc3n(c2-c2ccncc2)CCC3)cc1 [SKF-104493],,,0,2,,,,,,,27% and 21%,19% and 11%,9% and 0%,0% and 5%,19% and 0%,3% and 4%,11% and 1%,6% and 0%
Cl.Cl.c1ccc(-c2cc3ccncc3cc2OC2CCNCC2)cc1 [GSK1122999],3,0,0,24,38,0,28,0,19,13,,,,,,,,
c1ccc(-c2ccc3c(-c4ccnc(Nc5ccc6c(c5)OCCO6)n4)cnn3n2)cc1 [GW818941],0,17,29,0,0,0,100,11,1,0,,,,,,,,
CCC(CC)(CC)n1cnc2c(N)ncnc21 [SKF-97620],70,23,9,6,0,36,12,24,21,40,,,,,,,,
Cl.c1ccc(Cn2ccc3cc(Nc4ncnc5ccccc45)ccc32)cc1 [GW275568],0,32,0,6,0,35,25,0,0,0,,,,,,,,
O=C(c1ccc(-c2cc(-c3c[nH]nc3-c3ccccn3)ccn2)cc1)N1CCCC1 [GW792479],0,0,10,0,0,0,0,0,0,0,,,,,,,,
CS(=O)(=O)CCNCc1ccc(-c2ccc3ncnc(Nc4ccc(OCc5ccccc5)c(Cl)c4)c3c2)o1.Cl [GW574783],0,58,22,25,0,26,12,5,15,0,,,,,,,,
C[C@@H]1CCN(C(=O)CO)C[C@@H]1N(C)c1ncnc2[nH]ccc12,0,5,0,27,8,10,0,0,0,0,,,,,,,,
Fc1cccc(COc2ccc(Nc3ncnc4sc(-c5ccc[nH]5)cc34)cc2Cl)c1 [GW707818],17,28,0,1,0,82,36,0,4,0,,,,,,,,
CCn1c(-c2ccncc2)nc2cnccc21 [SB-735216],0,0,0,0,19,59,12,47,10,6,,,,,,,,
FC(F)(F)c1ccc(-c2cc(-c3c[nH]nc3-c3ccccn3)ccn2)cc1 [GW599550],12,0,7,21,0,29,11,0,5,0,,,,,,,,
Cc1cccc(-c2nc(Nc3ccc4[nH]nnc4c3)c3ccccc3n2)n1 [GW867587],0,0,0,13,0,0,0,0,0,0,,,,,,,,
Nc1nc(-c2ccccn2)c(-c2ccnc3ccccc23)s1 [GW548057],8,0,0,0,0,51,12,11,10,0,,,,,,,,
CC(C)(C)c1ccc(-n2cnc3c(N)ncnc32)cc1 [SKF-97263],0,2,22,6,5,0,8,16,8,1,,,,,,,,
Cc1ccc(C)c(NC(=O)NCCNc2ccnc(Nc3ccc(F)cc3)n2)c1 [GSK1379878],14,0,0,0,0,0,22,0,0,0,,,,,,,,
O=C(Nc1n[nH]c2nc(-c3ccco3)c(Br)cc12)c1ccc(CN2CCCC2)cc1.O=C(O)[C@H](O)[C@@H](O)C(=O)O [SB-742352],0,14,0,21,50,0,20,0,0,0,,,,,,,,
